# Most compounds without a hit are left out; they make up all but 3.8% or so of the library.
# TrxR1 substrate: is turned over as a substrate by rat TrxR1; O89049; purified TrxR1 substrate turnover, NADPH consumption readout; Potency, µM (highest dose often 114 µM), inactives show at the highest dose activity change, negative = substrate turnover; 390,000 tested, 0.01% active; also: nearly all actives have a fitted effect of over 50% in size
#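 Rat TrxR1, dispensed at 90 nM, was prereduced with 400 uM NADPH (final) for 5 min at ~22 deg C, then incubated with compound 15 min before 400 uM selenite. A first-read NADPH fluorescence drop versus no-compound background flagged substrates.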
# GLS inhibitor: inhibitors of human glutaminase (GLS). O94925. AID 624170. GLS enzymatic activity, qHTS titration. 410,000 tested, 0.21% active. Potency, µM (titrated, usually from 45.5 µM), inactives show at the top dose activity change, negative = inhibition, actives largely listed as inhibitors
# Target sequence (O94925 whole entry, looked up): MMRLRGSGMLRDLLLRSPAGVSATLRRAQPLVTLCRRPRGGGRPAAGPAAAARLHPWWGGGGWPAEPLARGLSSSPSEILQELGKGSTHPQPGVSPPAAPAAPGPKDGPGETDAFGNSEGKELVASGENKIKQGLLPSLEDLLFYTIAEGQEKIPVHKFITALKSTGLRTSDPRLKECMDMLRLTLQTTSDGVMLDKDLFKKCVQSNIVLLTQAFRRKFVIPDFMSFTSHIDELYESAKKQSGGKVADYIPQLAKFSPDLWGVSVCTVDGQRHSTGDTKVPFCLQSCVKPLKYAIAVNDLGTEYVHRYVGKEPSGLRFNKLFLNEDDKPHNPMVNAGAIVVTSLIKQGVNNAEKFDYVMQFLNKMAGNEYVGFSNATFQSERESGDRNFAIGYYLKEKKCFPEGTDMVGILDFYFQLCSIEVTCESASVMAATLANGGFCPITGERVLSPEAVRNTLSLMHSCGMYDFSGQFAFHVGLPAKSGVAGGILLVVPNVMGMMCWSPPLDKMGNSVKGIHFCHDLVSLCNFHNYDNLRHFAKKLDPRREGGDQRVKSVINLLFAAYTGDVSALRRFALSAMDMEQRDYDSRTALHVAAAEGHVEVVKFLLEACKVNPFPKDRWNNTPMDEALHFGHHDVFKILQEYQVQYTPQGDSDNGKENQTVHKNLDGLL
#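 hKGA; 45 mM KH2PO4 pH 8.2 + 0.02% Tween-20; cpd via pin tool; 1 mM Gln soln; GluOx/HRP/Amplex Red; RT 30 min; fluor. t0 & final.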
# Sfp PPTase inh: inhibitors of Bacillus subtilis Sfp phosphopantetheinyl transferase. Q9F4F7. Biochemical Sfp PPTase activity, qHTS. Potency, µM, for inactives: largest response in the series, negative = inhibition, most hits filed as inhibitors. 310,000 tested, 3.5% active;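 also: the enzyme is Sfp with the accession as filed and its product quenches rhodamine fluorescence; 0% = enzyme reaction without inhibitor and -100% = no enzyme wells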
#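 Buffer: 50 mM Hepes-Na pH 7.6, 10 mM MgCl2, 0.01% Nonidet P-40, 0.01% BSA. Enzyme 15 nM, pre-exposed to compound 15 min; substrates then added and fluorescence change tracked over 30 min.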
# GCN5L2 inh: blocks human GCN5L2 histone acetyltransferase | GCN5L2 HAT assay, ThioGlo1 CoA-SH fluorescence | Potency, µM (series often up to 58.9 µM), without a hit: at the highest dose activity change, negative = inhibition, actives largely listed as inhibitors | 390,000 tested, 0.21% active | AID 504327
#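 Enzyme at 20nM final was mixed with library compounds for 15 min at room temperature. Peptide H3(1-25) at 75uM, acetyl-CoA at 70uM and ThioGlo1 at 50uM were then added. Plates were read immediately and after 20 min (Ex340nm/Em540nm).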
# VDR inh: vitamin D3 receptor (human) inhibition; P11473; 400,000 tested, 0.93% active; VDR-SRC2-3 peptide fluorescence polarization, 2 h; Potency, µM, without a hit: max response, negative = inhibition, most hits filed as inhibitors
#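 Signal is fluorescence polarization, reporting how far test compounds block the interaction of VDR with the SRC2-3 coregulator peptide after a 2 h room-temperature incubation.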
# rTrxR1 inhibitor: blocks rat thioredoxin reductase 1 | recombinant rTrxR1, NADPH fluorescence consumption, selenite substrate | Potency, µM (highest dose often 114 µM), inactives show top-dose activity change, negative = inhibition, most hits filed as inhibitors | 390,000 tested, 1% active; also: nearly all actives have a fitted effect of over 65% in size
#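 Rat TrxR1 (90 nM in the dispensed reagent) was pre-reduced with 400 uM NADPH for 5 min at room temperature, then incubated with compound for 15 min. After 400 uM selenite was added, NADPH fluorescence (Ex 340/Em 450 nm) was followed for 8 min.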
# Numbers without * were called inactive; ? = inconclusive; . = no result shown; ! = not confirmed by another sample; [ ] = dose if it differs, or a comment. Calls follow the shape of the dose curve; as a rule, active = well fitted curve in the direction sought with a large enough effect; inconclusive = small, poorly fitted or top-dose-only effect, or another doubt; inactive = no such curve, though single readings can be large; an effect the other way counts as inactive or inconclusive. Unless noted, % is scaled to controls: 0 for no effect and ±100 for the full control effect; potency is read from the fitted curve at half-maximal effect.
SMILES,TrxR1 substrate,GLS inhibitor,Sfp PPTase inh,GCN5L2 inh,VDR inh,rTrxR1 inhibitor
COc1ccc(C(CCNCc2ccc(F)cc2)c2ccc(F)cc2)cc1 (stereo not drawn),-6.4%,-1.4%,56.2µM*,-3.5%,-5.4%,-3.6%
COc1ccc(-c2ccnc3cc(C(=O)O)nn23)cc1,50.1%[57.1 µM],?,-59.4%,-20.8%,6.1%,1.0%[57.1 µM]
CC(C)(C)c1ccc(-c2nc(SCC(=O)Nc3ccc(Cl)cc3)[nH]c(=O)c2C#N)cc1,3.4%,5.7%,.,35.5µM*,1.6%,15.2%
Cc1cccc(/C=N/NC(=O)c2ccc(F)cc2)n1,-4.0%,1.7%,39.8µM*,-10.7%,-2.4%,7.9%
CCOC(=O)c1c(N)sc(=S)c2c1CCC2,-14.4%,19.0%,31.6µM*,-4.3%,-29.0%,70.8µM*
Cc1ccc(C2C(C#N)=C(N)Oc3n[nH]c(-c4ccccc4)c32)o1 (stereo not drawn),4.5%[57.1 µM],?,?,-2.6%,25.1µM*,-39.9%
Cc1nn(C)c2c1c(-c1ccccc1)cc(=O)n2C(C)C(=O)NCc1ccc(F)cc1 (stereo not drawn),-0.1%[57.1 µM],-9.2%,.,-3.8%,-1.6%,8.3%[57.1 µM]
COc1ccc(-c2cn3c(n2)sc2cc(C(=O)NCC(C)c4ccccc4)ccc23)cc1 (stereo not drawn),-1.9%[11.4 µM],0.9%,.,-5.0%,1.9%,14.0%
N#Cc1c(NC(=S)NC(=O)c2ccccc2)sc2c1CCC2,-0.7%,2.2%,22.4µM*,-6.7%,?,?
CC1(C)Cc2c(cnn2-c2ccc(F)cc2)C(NC(=O)c2ccco2)C1 (stereo not drawn),-6.9%,-15.7%,7.6%,2.9%,-18.9%,-10.7%
CSc1nc(-c2ccco2)nn1S(=O)(=O)c1ccc(C)cc1,-2.1%[57.1 µM],-9.8%,44.7µM*,1.3%,?,0.9%[57.1 µM]
Cc1cccc(C(=O)c2c(N)sc3c2CCC(C)C3)c1 (stereo not drawn),-3.3%,3.1%,?,-6.0%,-7.6%,-25.1%
COc1ccccc1/C=C/C(=O)OCC(=O)Nc1ccc2c(c1)OCO2,5.6%,4.4%,.,-6.1%,-11.9%,-0.3%
Cc1ccc(NC(=O)CNCc2ccc(Cl)cc2Cl)cc1S(=O)(=O)N(C)C,2.1%,-7.9%,79.4µM*,-1.1%,?,-4.1%
NC(=O)CC(NC(=O)c1ccccc1)c1ccc(N2CCC(Cc3ccccc3)CC2)c([N+](=O)[O-])c1 (stereo not drawn),-11.7%,-3.9%,-12.7%,-2.2%,-5.7%,-3.0%
Cc1ccccc1NC(=O)CSc1[nH]c(=O)cc(C)c1C#N,6.9%,13.7%,22.4µM*,-9.7%,-5.9%,-4.6%
COc1cc2c(C(=O)NCc3ccc(C)o3)cn(CC(C)C)c(=O)c2cc1OC,-8.7%,6.8%,44.7µM*,-7.9%,11.9%,20µM*
CC(CSc1n[nH]c(=S)s1)c1ccccc1 (stereo not drawn),-4.2%,14.7%,.,.,-27.1%,-20.0%
CSc1cccc(NS(=O)(=O)c2cn(C)cn2)c1,-3.6%,5.8%,-2.4%,-2.1%,-7.6%,50.1µM*
O=[N+]([O-])c1ccc2c3n([n+]([O-])c2c1)CCN=C3c1ccc(Cl)cc1,0.2%[57.1 µM],7.8%,.,-6.2%,-3.7%,-18.5%[57.1 µM]
Cc1[nH]n(-c2ccccc2)c(=O)c1C=Nc1ccc(S(=O)(=O)N=C(N)N)cc1,0.8%,-1.3%,18.9%,1.6%,-10.4%,-0.3%
Cn1cccc1-c1nc2ccc([N+](=O)[O-])cc2[nH]1,-4.7%,-10.5%,79.4µM*,-8.8%,5.5%,6.0%
Cc1onc(-c2ccccc2Cl)c1C(=O)O/N=C(\N)c1ccccc1,2.0%,0.2%,11.7%,-16.3%,-3.2%,14.8%
Cc1ccc(NCCC(=O)c2cccc([N+](=O)[O-])c2)c(C)c1,2.2%[57.1 µM],3.7%,-12.9%,-7.4%,-12.8%,3.16µM*
O=C(Nc1ccc(Cl)cc1)c1ccc2ncsc2c1,4.4%,-5.6%,?,-0.2%,-12.8%,1.9%
COc1cccc(NC(=O)CN(C)CC(=O)c2c(C)[nH]c3ccccc23)c1,-2.0%,-4.1%,.,-1.8%,-1.7%,79.4µM*
COc1ccc(NC(C)=O)cc1S(=O)(=O)N1CCn2cccc2C1C (stereo not drawn),-10.8%,1.8%,.,1.5%,-3.6%,50.1µM*

# Compound activity deposited in PubChem by National Center for Advancing Translational Sciences (NCATS).
